Assay results from PubChem BioAssay (Tox21).
Inconclusive results are not listed. Entries that show only a call come without a potency. Calls of active or inactive are those of the source. Calls come from the whole dose curve.
Potency is the fitted concentration of half-maximal effect.

Each molecule was assayed against 5-hydroxytryptamine receptor 2A (Homo sapiens) (UniProt P28223) (assay: 5-hydroxytryptamine receptor 2A (HTR2A) small molecule agonists, cell-based qHTS assay (AID 1963587; note: nearly all actives have a fitted effect of over 30% in size)). Details: HTR2A-CHO cells, calcium flux fluorescence, agonist mode; series mostly up to 76.8 µM.
Chain of 5-hydroxytryptamine receptor 2A (Homo sapiens) (P28223 whole entry, looked up): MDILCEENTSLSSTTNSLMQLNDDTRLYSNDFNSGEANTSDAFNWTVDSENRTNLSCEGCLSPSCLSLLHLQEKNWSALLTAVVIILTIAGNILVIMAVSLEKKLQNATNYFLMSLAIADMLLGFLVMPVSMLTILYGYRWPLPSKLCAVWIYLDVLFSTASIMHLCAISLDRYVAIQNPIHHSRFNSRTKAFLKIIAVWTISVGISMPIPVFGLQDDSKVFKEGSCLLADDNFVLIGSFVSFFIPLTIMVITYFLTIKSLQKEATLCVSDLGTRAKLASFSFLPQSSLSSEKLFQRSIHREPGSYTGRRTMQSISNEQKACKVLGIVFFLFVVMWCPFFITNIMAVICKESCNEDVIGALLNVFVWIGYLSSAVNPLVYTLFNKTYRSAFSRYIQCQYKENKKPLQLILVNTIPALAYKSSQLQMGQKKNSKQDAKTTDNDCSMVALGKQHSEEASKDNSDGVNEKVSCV
Outline: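 Kinetic calcium-flux fluorescence (2 min, 1 sec intervals) after compound addition in agonist mode. HTR2A-CHO cells were cultured 18 h, then dye-loaded 1 h at 37 C.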
For CCCN(CCC)CCc1c[nH]c2ccccc12, the Potency was 0.0043 µM (active). CCOC(=O)C(SP(=S)(OC)OC)c1ccccc1 (configuration not stated) was tested, and the Potency was “inactive”. In the case of CCOP(=S)(OCC)SCS(=O)(=O)C(C)(C)C, the Potency is reported as “inactive”. In the case of O=NN(CCO)CCO, the Potency is reported as “inactive”. c1coc(-c2nc3ccccc3[nH]2)c1 was tested, and the Potency was “inactive”. For CC1CCC(C(C)C)C(OC(=O)c2ccccc2N)C1 (configuration not stated), the Potency was “inactive”. In the case of Cc1ccn2nc(S(=O)(=O)Nc3c(F)cccc3F)nc2n1, the Potency is reported as “inactive”. For O=[N+]([O-])c1ccc(Cl)c(Cl)c1Cl, the Potency was “inactive”. In the case of CCOP(=S)(Oc1cnc(C(C)(C)C)nc1)OC(C)C (configuration not stated), the Potency is reported as “inactive”. In the case of O=C1c2ccccc2C(=O)c2ccccc21, the activation is reported as -4.26% [at 15.9 µM] (inactive). In the case of C[C@H](N)[C@H](O)c1ccc(O)c(O)c1, the Potency is reported as “inactive”. In the case of CCN(CC)C(=S)[S-].CCN(CC)C(=S)[S-].[Zn+2], the Potency is reported as 19.3 µM (active). CCCCN(N=O)C(=N)N[N+](=O)[O-] was tested, and the Potency was “inactive”. For IC(I)=C(I)I, the Potency was “inactive”. For CON(C)C(=O)Nc1ccc(Br)c(Cl)c1, the Potency was “inactive”. For C=CC(=O)OCC(COC(=O)C=C)(COC(=O)C=C)COC(=O)C=C, the Potency was “inactive”. In the case of CCNC(=O)NC(=O)/C(C#N)=N/OC, the Potency is reported as “inactive”. In the case of CCOc1nc(C(Cl)(Cl)Cl)ns1, the Potency is reported as “inactive”. For CC(=O)[O-].CC(=O)[O-].[Hg+2], the Potency was 49 µM (active). In the case of O=CCCl, the Potency is reported as “inactive”. In the case of COc1cccc2c1C(=O)c1c(O)c3c(c(O)c1C2=O)C[C@@](O)(C(=O)CO)CC3OC1CC(N2CCOC(OC)C2)C(O)C(C)O1 (some centres not stated), the Potency is reported as 16.9 µM (active). CCCCOC(=O)c1ccccc1N was tested, and the Potency was “inactive”. Nc1cc(Cl)ccc1Cl was tested, and the Potency was “inactive”. In the case of CCCN1CCC[C@@H]2Cc3nc(N)ncc3C[C@H]21, the Potency is reported as 8.49 µM (active). For CNC(=O)Oc1cccc(C(C)C)c1, the Potency was “inactive”. CC(=O)OC(c1ccccc1)C(Cl)(Cl)Cl (configuration not stated) was tested, and the Potency was “inactive”. CC(C)C(Nc1ccc(C(F)(F)F)cc1Cl)C(=O)OC(C#N)c1cccc(Oc2ccccc2)c1 (configuration not stated) was tested, and the Potency was “inactive”. With C[CH2][Hg][N]1C(=O)C2C(C1=O)C1(Cl)C(Cl)=C(Cl)C2(Cl)C1(Cl)Cl (configuration not stated) the Potency was 10.4 µM (active). For Oc1ccc2[nH]cc(CCCCN3CC=C(c4ccccc4)CC3)c2c1, the Potency was “inactive”. In the case of CC(=O)[O-].CC(=O)[O-].O.O.[Cd+2], the Potency is reported as 27.2 µM (active). In the case of NC(=O)CI, the Potency is reported as “inactive”. In the case of CCN(CC)c1nc(C)cc(OP(=S)(OC)OC)n1, the Potency is reported as “inactive”. COC(=O)C(C)N(C(=O)Cc1ccccc1)c1c(C)cccc1C (configuration not stated) was tested, and the Potency was “inactive”. With OCCBr the Potency was “inactive”.

What follows are molecules tested against Muscarinic acetylcholine receptor M1 (Homo sapiens) (UniProt P11229) (assay: Cholinergic receptor muscarinic 1 (CHRM1) small molecule antagonists, cell-based qHTS assay (AID 1963588; note: nearly all actives have a fitted effect of over 40% in size)). Details: CHRM1-CHO antagonist mode, calcium flux fluorescence; series mostly up to 61.5 µM.
Chain of Muscarinic acetylcholine receptor M1 (Homo sapiens) (P11229 whole entry, looked up): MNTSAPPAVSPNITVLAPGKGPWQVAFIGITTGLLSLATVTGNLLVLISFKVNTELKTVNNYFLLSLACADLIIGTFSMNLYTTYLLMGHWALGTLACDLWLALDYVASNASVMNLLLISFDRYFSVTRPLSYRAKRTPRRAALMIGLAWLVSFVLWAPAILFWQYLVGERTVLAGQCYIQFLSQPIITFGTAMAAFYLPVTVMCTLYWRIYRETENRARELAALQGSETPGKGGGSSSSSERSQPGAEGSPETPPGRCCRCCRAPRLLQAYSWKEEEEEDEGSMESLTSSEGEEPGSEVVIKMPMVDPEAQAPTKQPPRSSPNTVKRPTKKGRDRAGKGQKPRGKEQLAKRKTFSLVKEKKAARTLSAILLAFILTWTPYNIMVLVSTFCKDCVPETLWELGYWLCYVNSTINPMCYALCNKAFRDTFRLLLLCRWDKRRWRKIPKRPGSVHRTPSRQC
Outline: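 CHRM1-CHO calcium-flux assay, antagonist mode. Cells were seeded 18 h, dye-loaded 1 h at 37 C and given compound for 5 min at RT, then acetylcholine was added at 50nM. FDSS fluorescence was read 3 min; 15 concentrations, three runs.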
With CCC(C)c1cc([N+](=O)[O-])cc([N+](=O)[O-])c1OC(=O)C=C(C)C (configuration not stated) the Potency was “inactive”. CCCN(CCC)CCc1c[nH]c2ccccc12 was tested, and the Potency was “inactive”. With CCOC(=O)C(SP(=S)(OC)OC)c1ccccc1 (configuration not stated) the Potency was “inactive”. O=NN(CCO)CCO was tested, and the Potency was “inactive”. With c1coc(-c2nc3ccccc3[nH]2)c1 the Potency was “inactive”. With Cc1ccn2nc(S(=O)(=O)Nc3c(F)cccc3F)nc2n1 the Potency was “inactive”. In the case of O=[N+]([O-])c1ccc(Cl)c(Cl)c1Cl, the Potency is reported as “inactive”. CCOP(=S)(Oc1cnc(C(C)(C)C)nc1)OC(C)C (configuration not stated) was tested, and the Potency was “inactive”. For O=C1c2ccccc2C(=O)c2ccccc21, the activity, negative = inhibition was 2.2% [at 12.6 µM] (inactive). With C[C@H](N)[C@H](O)c1ccc(O)c(O)c1 the Potency was “inactive”. CCN(CC)C(=S)[S-].CCN(CC)C(=S)[S-].[Zn+2] was tested, and the Potency was “inactive”. In the case of CCCCN(N=O)C(=N)N[N+](=O)[O-], the Potency is reported as “inactive”. For IC(I)=C(I)I, the Potency was “inactive”. In the case of CON(C)C(=O)Nc1ccc(Br)c(Cl)c1, the Potency is reported as “inactive”. CCC1(C2=NCCN2)Cc2ccccc2O1 (configuration not stated) was tested, and the Potency was “inactive”. For C=CC(=O)OCC(COC(=O)C=C)(COC(=O)C=C)COC(=O)C=C, the Potency was “inactive”. In the case of CCNC(=O)NC(=O)/C(C#N)=N/OC, the Potency is reported as “inactive”. For CC(=O)[O-].CC(=O)[O-].[Hg+2], the Potency was 21.1 µM (active). For O=CCCl, the Potency was “inactive”. With COc1cccc2c1C(=O)c1c(O)c3c(c(O)c1C2=O)C[C@@](O)(C(=O)CO)CC3OC1CC(N2CCOC(OC)C2)C(O)C(C)O1 (some centres not stated) the Potency was “inactive”. With CCCCOC(=O)c1ccccc1N the Potency was “inactive”. For Nc1cc(Cl)ccc1Cl, the Potency was “inactive”. For CCCN1CCC[C@@H]2Cc3nc(N)ncc3C[C@H]21, the Potency was “inactive”. CC(=O)OC(c1ccccc1)C(Cl)(Cl)Cl (configuration not stated) was tested, and the Potency was “inactive”. For CC(C)C(Nc1ccc(C(F)(F)F)cc1Cl)C(=O)OC(C#N)c1cccc(Oc2ccccc2)c1 (configuration not stated), the Potency was “inactive”. With C[CH2][Hg][N]1C(=O)C2C(C1=O)C1(Cl)C(Cl)=C(Cl)C2(Cl)C1(Cl)Cl (configuration not stated) the activity, negative = inhibition was -14.4% [at 12.6 µM] (inactive). Oc1ccc2[nH]cc(CCCCN3CC=C(c4ccccc4)CC3)c2c1 was tested, and the Potency was “inactive”. In the case of CC(=O)[O-].CC(=O)[O-].O.O.[Cd+2], the Potency is reported as “inactive”. NC(=O)CI was tested, and the Potency was “inactive”. With CCN(CC)c1nc(C)cc(OP(=S)(OC)OC)n1 the Potency was “inactive”. For COC(=O)C(C)N(C(=O)Cc1ccccc1)c1c(C)cccc1C (configuration not stated), the Potency was “inactive”. With CCCSP(=O)(OCC)SCCC the Potency was “inactive”. In the case of OCCBr, the Potency is reported as “inactive”.

These molecules were tested against Muscarinic acetylcholine receptor M1 (Homo sapiens) (UniProt P11229) (assay: Cholinergic receptor muscarinic 1 (CHRM1) small molecule agonists, cell-based qHTS assay (AID 1963589; note: nearly all actives have a fitted effect of over 35% in size)). Details: CHRM1-CHO cells, agonist mode, calcium flux fluorescence; series mostly up to 76.8 µM.
Outline: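 Each compound was tested at 15 concentrations across three independent runs on dye-loaded CHO cells stably expressing human CHRM1, reading intracellular calcium fluorescence kinetically at 1 sec intervals.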
In the case of CCC(C)c1cc([N+](=O)[O-])cc([N+](=O)[O-])c1OC(=O)C=C(C)C (configuration not stated), the Potency is reported as “inactive”. In the case of CCCN(CCC)CCc1c[nH]c2ccccc12, the Potency is reported as “inactive”. With CCOC(=O)C(SP(=S)(OC)OC)c1ccccc1 (configuration not stated) the Potency was “inactive”. In the case of CCOP(=S)(OCC)SCS(=O)(=O)C(C)(C)C, the Potency is reported as “inactive”. For O=NN(CCO)CCO, the Potency was “inactive”. In the case of c1coc(-c2nc3ccccc3[nH]2)c1, the Potency is reported as “inactive”. CC1CCC(C(C)C)C(OC(=O)c2ccccc2N)C1 (configuration not stated) was tested, and the Potency was “inactive”. Cc1ccn2nc(S(=O)(=O)Nc3c(F)cccc3F)nc2n1 was tested, and the Potency was “inactive”. For O=[N+]([O-])c1ccc(Cl)c(Cl)c1Cl, the Potency was “inactive”. For CCOP(=S)(Oc1cnc(C(C)(C)C)nc1)OC(C)C (configuration not stated), the Potency was “inactive”. With C[C@H](N)[C@H](O)c1ccc(O)c(O)c1 the Potency was “inactive”. In the case of CCN(CC)C(=S)[S-].CCN(CC)C(=S)[S-].[Zn+2], the Potency is reported as 13.7 µM (active). For CCCCN(N=O)C(=N)N[N+](=O)[O-], the Potency was “inactive”. IC(I)=C(I)I was tested, and the Potency was “inactive”. In the case of CON(C)C(=O)Nc1ccc(Br)c(Cl)c1, the Potency is reported as “inactive”. CCC1(C2=NCCN2)Cc2ccccc2O1 (configuration not stated) was tested, and the Potency was “inactive”. In the case of C=CC(=O)OCC(COC(=O)C=C)(COC(=O)C=C)COC(=O)C=C, the Potency is reported as “inactive”. For CCNC(=O)NC(=O)/C(C#N)=N/OC, the Potency was “inactive”. In the case of CCOc1nc(C(Cl)(Cl)Cl)ns1, the Potency is reported as “inactive”. For O=CCCl, the Potency was “inactive”. With COc1cccc2c1C(=O)c1c(O)c3c(c(O)c1C2=O)C[C@@](O)(C(=O)CO)CC3OC1CC(N2CCOC(OC)C2)C(O)C(C)O1 (some centres not stated) the Potency was “inactive”. In the case of CCCCOC(=O)c1ccccc1N, the Potency is reported as “inactive”. For Nc1cc(Cl)ccc1Cl, the Potency was “inactive”. With CCCN1CCC[C@@H]2Cc3nc(N)ncc3C[C@H]21 the Potency was “inactive”. For CNC(=O)Oc1cccc(C(C)C)c1, the Potency was “inactive”. Oc1ccc2[nH]cc(CCCCN3CC=C(c4ccccc4)CC3)c2c1 was tested, and the Potency was “inactive”. In the case of CC(=O)[O-].CC(=O)[O-].O.O.[Cd+2], the Potency is reported as “inactive”. For COC(=O)C(C)N(C(=O)Cc1ccccc1)c1c(C)cccc1C (configuration not stated), the Potency was “inactive”. With CCCSP(=O)(OCC)SCCC the Potency was “inactive”. In the case of OCCBr, the Potency is reported as “inactive”.
